# Assay results published in PubChem BioAssay (NCATS).
# Results filed as inconclusive are left out. Unmarked numbers belong to inactive results. The source made the active and inactive calls. Calls come from the whole dose curve; as a rule, active = well fitted cell-killing curve with a large enough effect; inconclusive = small, poorly fitted or top-dose-only effect, or effect the other way; inactive = no such curve, though single readings can be large or run the other way.
# Assay: Quantitative High-Throughput drug screen in 47 multiple myeloma cell lines against the NCATS MIPE library collection: XG1_PLB cell viability assay (AID 1919866); note: nearly all actives have a fitted effect of over 35% in size
# Settings: CellTiter-Glo ATP, 48 h; series mostly up to 45.8 µM; viability: at the top concentration
# From the text: PI: Beverly A. Mock Ph.D.
# Laboratory of Cancer Biology and Genetics,
# Center for Cancer Research, National Cancer Institute,
# National Institute of Health, Bethesda, Maryland
# Drug resistance and disease progression are common in multiple myeloma (MM) patients, underscoring the need for new therapeutic combinations. […] We hypothesized that effective combinations would reduce MYC expression and enhance p16 activity. […] These preclinical data identify potentially useful drug combinations for evaluation in drug-resistant MM and reveal potential mechanisms of combined drug sensitivity.
# Described herein is the primary MIPE qHTS used to cherrypick compounds. Validated compounds were then further tested for potential synergistic activiy.
# [1] Peat TJ, Gaikwad SM, Dubois W, Gyabaah-Kessie N, Zhang S, Gorjifard S, Phyo Z, Andres M, Hughitt VK, Simpson RM, Miller MA, Girvin AT, Taylor A, Williams D, D'Antonio N, Zhang Y, Rajagopalan A, Flietner E, Wilson K, Zhang X, Shinn P, Klumpp-Thomas C, McKnight C, Itkin Z, Chen L, Kazandijian D, Zhang J, Michalowski AM, Simmons JK, Keats J, Thomas CJ, Mock BA. Drug combinations identified by high-throughput screening promote cell cycle transition and upregulate Smad pathways in myeloma. Cancer Lett. 2023 Aug 1;568:216284. doi: 10.1016/j.canlet.2023.216284. Epub 2023 Jun 24. PMID: 37356470; PMCID: PMC10408729.
# SEQUENCE No. (e.g., 1, 2, 3, etc.); […] (e.g., Cells, Incubation, Reagent, etc.); VALUE and DESCRIPTION.
# 1; Cells; 5 uL; white, solid bottom 1536-well Greiner assay plate.
# 2; Compounds; 23 nL; Kalypsis pin tool (Wako USA) equipped with a 1536-well pin head to transfer to the assay plates.
# 3; Incubation; 48 hours; 37C incubation.
# 4; Reagent;5uL; CellTiter Glo (Promega).
# 5; Detector; 425V; Luminescence; Viewlux PerkinElmer.
# NOTES (numbers refer to Sequence numbers above)
# 1. The cell-based screening methods employed in this study were like those previously published. Briefly, the corresponding myeloma cell lines were screened in 1,536-well plates with 500 cells, 5-uL per well for inhibition of cell viability (assessed by measuring ATP levels with CellTiterGlo).
# 2. NCATS MIPE 4.0 library of approved and investigational drugs were added using the Kalypsis pin tool. Wells treated with DMSO only for 100% viability and media only for 0% viability were used as controls.
# 3. The assay plates were covered and incubated for 48 hours in a 37C, 5% CO2 incubator with controlled humidity.
# 4. After 48 hours, CellTilter-GloTM luminescent substrate mix (Promega) reagent was added to the assay plate and plates we incubated for 5 min at room temperature.
# 5. Signal was measured as median relative luminescence units on a ViewLux (PerkinElmer) multiplate reader.
# [1] Heske CM, Davis MI, Baumgart JT, Wilson K, Gormally MV, Chen L, Zhang X, Ceribelli M, Duveau DY, Guha R, Ferrer M, Arnaldez FI, Ji J, Tran HL, Zhang Y, Mendoza A, Helman LJ, Thomas CJ. Matrix Screen Identifies Synergistic Combination of PARP Inhibitors and Nicotinamide Phosphoribosyltransferase (NAMPT) Inhibitors in Ewing Sarcoma. Clin Cancer Res. 2017 Dec 1;23(23):7301-7311. doi: 10.1158/1078-0432.CCR-17-1121. Epub 2017 Sep 12. PMID: 28899971; PMCID: PMC6636827.
# Potency is the fitted concentration of half-maximal effect.
SMILES,Potency,viability
Cc1[nH]c(C=C2C(=O)Nc3ccc(S(=O)(=O)Cc4c(Cl)cccc4Cl)cc32)c(C)c1C(=O)N1CCC[C@H]1CN1CCCC1,5.26 µM (active),–
c1ccc2c(Cc3c[nH]c4ccccc34)c[nH]c2c1,1.18 µM (active),–
CNC1CCC(N(Cc2cccc(-c3ccncc3)c2)C(=O)c2sc3c(F)ccc(F)c3c2Cl)CC1 (stereo not given),18.7 µM (active),–
COc1ccc(-c2oc3c(CC=C(C)C)c(OC4O[C@H](CO)[C@@H](O)[C@H](O)[C@@H]4O)cc(O)c3c(=O)c2OC2O[C@@H](C)[C@H](O)[C@@H](O)[C@@H]2O)cc1 (stereo not given in full),18.7 µM (active),–
CN(C[C@@H]1COCCO1)S(=O)(=O)Nc1ccc2ccc3ncc(-c4cnn(C)c4)cc3c(=O)c2c1,2.64 µM (active),–
CCS(=O)(=O)N1CC(CC#N)(n2cc(-c3ncnc4[nH]ccc34)cn2)C1,0.332 µM (active),–
COc1ccc2cc(-c3nc(-c4ccc(S(C)=O)cc4)[nH]c3-c3ccncc3)ccc2c1 (stereo not given),23.5 µM (active),–
O=c1c(-c2ccc(O)cc2)coc2cc(O[C@@H]3O[C@H](CO)[C@H](O)[C@H](O)[C@H]3O)ccc12,–,137%
CN[C@@H](C)C(=O)N[C@H]1CN(C(=O)CC(C)C)CC[C@H]2CC[C@@H](C(=O)NC(c3ccccc3)c3ccccc3)N2C1=O,13.2 µM (active),–
CC=CCC=CCCC(=O)[C@H]1O[C@@H]1C(N)=O,20.9 µM (active),–
O=c1cc(-c2cccc3c2Sc2ccccc2S3)oc(N2CCOCC2)c1,18.7 µM (active),–
Oc1ccc(C2CCN(c3ccnc4ccccc34)CC2)cc1O,0.833 µM (active),–
O=C(O)c1cc(O)c2c(c1)C(=O)c1cccc(O)c1C2=O,–,123% [at 92.2 µM]
CN1CCN(CCOc2cc(OC3CCOCC3)c3c(Nc4c(Cl)ccc5c4OCO5)ncnc3c2)CC1,18.7 µM (active),–
COc1ccc(C2Sc3ccccc3N(CCN(C)C)C(=O)C2OC(C)=O)cc1 (stereo not given),–,120%
C[N+](C)(C)CC(=O)O,–,98.5%
Nc1ncnc2ccccc12,7.43 µM (active),–
O=C(N[C@@H](c1ccccc1)[C@@H]1CCCCN1)c1cccc(C(F)(F)F)c1Cl,23.5 µM (active),–
Clc1ccc(COC(Cn2ccnc2)c2ccc(Cl)cc2Cl)cc1 (stereo not given),18.7 µM (active),–
CC(=O)Nc1ccc([C@H](C)C(=O)Nc2ncc(C(C)C)s2)cc1,0.418 µM (active),–

SMILES,Potency,viability
CC(C)(C(=O)NCC(F)(F)C(F)(F)F)C(=O)N[C@@H]1C(=O)Nc2ccccc2-c2ccccc21,10.5 µM (active),–
Clc1ccc(C(c2ccc(Cl)cc2)n2cc[n+](CC(OCc3ccc(Cl)cc3Cl)c3ccc(Cl)cc3Cl)c2)cc1 (stereo not given),8.33 µM (active),–
CC(C(=O)O)c1ccc(-c2ccccc2)c(F)c1 (stereo not given),9.35 µM (active),–
CN(C)CCC=C1c2ccccc2COc2ccc(CC(=O)O)cc21,20.9 µM (active),–
Nc1nc(F)nc2c1ncn2[C@@H]1O[C@H](COP(=O)(O)O)[C@@H](O)[C@H]1O,29.6 µM (active),–
CCOC(=O)C1=C(N)Oc2ccc(Br)cc2C1C(C#N)C(=O)OCC (stereo not given),16.6 µM (active),–
NC(CO)(CO)CCc1ccc(Sc2cccc(OCc3ccccc3)c2)cc1Cl,16.6 µM (active),–
COc1cc(O)c2c(c1)C(=O)c1cc(C)cc(O)c1C2=O,–,106% [at 23.2 µM]
CC1(C)CCC2=C(O1)c1ccccc1C(=O)C2=O,26.4 µM (active),–
O=c1[nH]cnc2c1ncn2[C@H]1CC[C@@H](CO)O1,–,125%
CCOc1ccc(Nc2nc(-c3c(C)nc4ccccn34)cs2)cc1,–,37.3%
Cc1nc(N)sc1-c1ccnc(Nc2ccc(N3CCOCC3)cc2)n1,2.64 µM (active),–
O=C(O)c1c(Cl)c(Cl)c(Cl)c(Cl)c1-c1c2cc(I)c(=O)c(I)c-2oc2c(I)c(O)c(I)cc12,5.9 µM (active),–
COc1ccc(-c2cc(=O)c3c(O)cc(O)cc3o2)cc1O,2.09 µM (active),–
CCNc1cc(NC2CCC(O)CC2)nc(Nc2ccc3c(ccn3Cc3ccccc3)c2)n1 (stereo not given),23.5 µM (active),–
CCn1cc(C(=O)O)c(=O)c2ccc(C)nc21,–,93.3%
CC[C@@H]1C=C(C)C[C@H](C)C[C@H](OC)[C@H]2O[C@@](O)(C(=O)C(=O)N3CCCC[C@@H]3C(=O)O[C@H](C(C)=C[C@@H]3CC[C@H](Cl)[C@H](OC)C3)[C@H](C)[C@@H](O)CC1=O)[C@H](C)C[C@H]2OC,14.8 µM (active),–
CCCCCN(C)CCC(O)(P(=O)(O)O)P(=O)(O)O,–,98.4%
CCC(=O)NC[C@H](Cc1ccc(OCCc2nc(-c3ccccc3)oc2C)cc1)NC(C)=CC(=O)c1ccc(C(F)(F)F)cc1,5.26 µM (active),–
CC(C)(Cc1ccc2ccccc2c1)NC[C@@H](O)COc1cccc(Cl)c1C#N,–,121%
